Assay outcomes from PubChem BioAssay.
Pf Dd2 inh: blocks growth of Plasmodium falciparum Dd2 parasites; P. falciparum Dd2 growth, SYBR Green, 72 h; active compounds read low; activity change, % at 10 µM; hit rate 2.3% among 94,000; AID 1159554; in the data active = activity change below about -80%; inconclusive = no clear call, values can overlap the other calls
T cruzi growth-1: T. cruzi proliferation inhibition; T. cruzi beta-gal in NIH3T3, GalScreen luminescence, 90 h; inhibition, % at 8.34 µM; hit rate 5.9% among 77,000; AID 624255;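 active = mean inhibition above about 93%, with at least 55% of replicates each passing it, limit read from the data, passing the limit was not always enough; inconclusive = only one of those two conditions holds; inactive = neither condition holds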
C diff HTS: blocks growth of Clostridium difficile. growth activity, negative = inhibition, % at 16 µg/mL (by protocol). hit rate 0.25% among 86,000. Clostridium difficile clinical isolate growth, OD600, 24 h; active compounds read low;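 active = mean growth activity at or below -80% and every replicate also at or below -80%; inconclusive = mean at or below -80% but some replicate above -80%; inactive = mean growth activity above -80%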;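 also: 0% = DMSO wells and -100% = levofloxacin 16 µg/mL wells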
T cruzi growth-2: Trypanosoma cruzi proliferation inhibition | hit rate 72% among 5,600 | T. cruzi beta-gal in NIH3T3, GalScreen luminescence, 90 h | inhibition, % at 8.35 µM | AID 651739 | shares compounds with T cruzi growth-1;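 active = mean replicate inhibition above about 95% and at least 55% of replicates individually reaching it, limit read from the data; inconclusive = only one of the two criteria is met; inactive = neither criterion is met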
T cruzi growth-3: blocks T. cruzi growth in NIH3T3 host cells | shares compounds with T cruzi growth-1 | T. cruzi beta-gal in NIH3T3, GalScreen luminescence, 90 h | inhibition, % at 2.09 µM | hit rate 21% among 5,600;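 active = mean inhibition above about 95%, with at least 55% of replicates also reaching it, limit read from the data; inconclusive = meets just one of the two conditions; inactive = meets neither condition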;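 also: plate controls were neutral control median for no effect and positive control median for full effect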
NIH3T3 tox: kills mouse NIH/3T3 fibroblasts; shares compounds with T cruzi growth-1; NIH/3T3 viability, CellTiter-Glo ATP luminescence, 90 h; cytotoxicity (signal decrease), % at 8.35 µM; hit rate 14% among 5,600; AID 651742;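 active = mean signal decrease across replicates above about 35% based on untreated-well scatter, with enough replicates individually passing, limit read from the data; inconclusive = no rule stated though some were filed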;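 also: 0% = median of neutral control wells and 100% = median of positive control wells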
3T3 cytotox 2: NIH/3T3 (mouse) viability loss; shares compounds with T cruzi growth-1; NIH/3T3 viability, CellTiter-Glo ATP luminescence, 90 h; inhibition, % at 24.9 µM; hit rate 56% among 5,600; AID 651744;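 active = mean loss of cell viability signal at or above a set limit, and enough replicates individually reaching it; inconclusive = meets only the mean limit or only the replicate share; inactive = meets neither condition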;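 also: 0% = median of neutral control wells and 100% = median of positive control wells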
Starred values were filed as active, the others as inactive; ? = inconclusive; nt = no result given. Sampled rows, rich in hits. Any-hit rate of the full collection: about 6.7%.

SMILES	Pf Dd2 inh	T cruzi growth-1	C diff HTS	T cruzi growth-2	T cruzi growth-3	NIH3T3 tox	3T3 cytotox 2
CNC[C@@H]1Oc2ccc(NS(=O)(=O)c3ccc(F)cc3)cc2CC(=O)N([C@@H](C)CO)C[C@@H]1C	11	nt	5	nt	nt	nt	nt
C[C@H](CO)N1C[C@H](C)[C@H](CN(C)Cc2cccnc2)Oc2ncc(C#CCc3ccccc3)cc2C1=O	-56	71	-6	nt	nt	nt	nt
CN1C(=O)c2cc(NC(=O)c3ccc(F)c(F)c3)ccc2OC[C@H]2O[C@@H](CC(=O)N[C@H]3CCN(Cc4ccccc4)C3)CC[C@H]21	nt	103*	2	94	73	-15	?
O=C(NCC[C@@H]1CC[C@H](NS(=O)(=O)c2ccc(Cl)cc2)[C@H](CO)O1)Nc1ccc(F)cc1	22	nt	4	nt	nt	nt	nt
N#C[C@@H]1[C@@H](c2ccc(C3=CCCCC3)cc2)[C@@H](CO)N1S(=O)(=O)c1ccccc1	-38	96*	9	102*	56	55*	60*
CC(C)NC(=O)N(C)C[C@@H]1Oc2ccc(NC(=O)Cc3cn(C)c4ccccc34)cc2C(=O)N([C@@H](C)CO)C[C@H]1C	7	8	0	nt	nt	nt	nt
COc1ccc2c3c(n(C)c2c1)[C@H](CO)N(Cc1cc(F)ccc1F)CC31CN(C(=O)C2CC2)C1	-75	nt	21	nt	nt	nt	nt
C/C=C/c1cnc2c(c1)C(=O)N([C@@H](C)CO)C[C@H](C)[C@@H](CN(C)Cc1ccc3c(c1)OCO3)O2	-26	nt	-1	nt	nt	nt	nt
CC(C)CC#Cc1ccc2c(c1)O[C@@H](CN(C)C(=O)Cc1ccccc1)[C@H](C)CN([C@@H](C)CO)S2(=O)=O	-73	129*	-8	97*	103*	13	104*
O=C(NCC1CC1)[C@H]1[C@H](CO)[C@H]2Cn3c(ccc(-c4cncnc4)c3=O)[C@H]2N1C(=O)NC1CCCC1	nt	9	6	nt	nt	nt	nt
C[C@H]1CN([C@@H](C)CO)C(=O)c2cccc(NC(=O)Nc3ccc(F)cc3)c2O[C@H]1CN(C)S(=O)(=O)c1cccs1	4	-127	4	nt	nt	nt	nt
CCCC#Cc1ccc([C@@H]2[C@@H](C#N)N(C(=O)C3CCCC3)[C@H]2CO)cc1	-23	102*	-5	96*	102*	24	39*
N#C[C@H]1[C@H](c2ccc(C#Cc3ccc(F)cc3)cc2)[C@H](CO)N1C(=O)C1CCCC1	-43	104*	-2	101*	71	-8	82*
COc1ccc(S(=O)(=O)Nc2ccc3c(c2)C(=O)N([C@H](C)CO)C[C@@H](C)[C@H](CN(C)C(=O)Nc2ccccc2)OCCCC[C@@H](C)O3)cc1	-36	67	2	nt	nt	nt	nt
CC(C)CC#Cc1ccc2c(c1)O[C@H](CN(C)Cc1ccccc1F)[C@H](C)CN([C@H](C)CO)S2(=O)=O	-44	?	nt	98*	113*	-9	105*
C[C@H](CO)N1C[C@H](C)[C@H](CN(C)S(=O)(=O)c2ccc(Cl)cc2)OCCCC[C@H](C)Oc2ccc(NS(=O)(=O)c3ccccc3)cc2C1=O	-56	?	-7	99*	87	-4	-15
Cc1cccc(S(=O)(=O)N2C[C@H]3[C@@H](c4ccccc42)[C@@H](CO)N3CC2CCCC2)c1	-32	99*	38	104*	93	24	103*
Cc1ccc(S(=O)(=O)N(C)C[C@@H]2OCCCC[C@H](C)Oc3ccc(NC(=O)Nc4ccc(F)cc4)cc3C(=O)N([C@H](C)CO)C[C@@H]2C)cc1	-61	109*	nt	97*	107*	3	41*
C/C=C/c1ccc([C@@H]2[C@@H](CO)N(C(C)=O)C23CN(C(=O)c2ccncc2)C3)cc1	-36	nt	-2	nt	nt	nt	nt
C[C@H](CO)N1C[C@H](C)[C@H](CN(C)Cc2ccc(Cl)c(Cl)c2)Oc2ccc(NC(=O)Nc3cccc4ccccc34)cc2CC1=O	-22	79	-7	nt	nt	nt	nt
COCC(=O)N(C)C[C@@H]1Oc2ncc(C#Cc3ccc(OC)cc3)cc2C(=O)N([C@@H](C)CO)C[C@@H]1C	20	-44	2	nt	nt	nt	nt
C[C@@H]1CCCCO[C@@H](CN(C)C(=O)Nc2cccc3ccccc23)[C@H](C)CN([C@@H](C)CO)C(=O)c2cc(NS(=O)(=O)c3ccc(Cl)cc3)ccc2O1	-6	98*	-5	107*	117*	-25	-17
C[C@@H]1CN([C@H](C)CO)C(=O)Cc2cc(NC(=O)NC3CCCCC3)ccc2O[C@@H]1CN(C)CC1CCCCC1	21	49	-6	nt	nt	nt	nt
O=C(Cc1ccncc1)NCC[C@@H]1CC[C@H](NC(=O)C2CC2)[C@@H](CO)O1	11	nt	4	nt	nt	nt	nt
CN(C)CC(=O)N1[C@H](CO)[C@@H](c2ccc(C#CC3CCCC3)cc2)[C@@H]1C#N	6	9	6	nt	nt	nt	nt
SMILES	Pf Dd2 inh	T cruzi growth-1	C diff HTS	T cruzi growth-2	T cruzi growth-3	NIH3T3 tox	3T3 cytotox 2
C[C@@H]1CN([C@@H](C)CO)S(=O)(=O)c2ccc(-c3ccncc3)cc2O[C@H]1CN(C)Cc1ccccc1	-76	?	-4	92	99*	76*	96*
C[C@H]1CN([C@@H](C)CO)C(=O)c2cc(C3=CCCC3)cnc2O[C@@H]1CN(C)C(=O)Cc1ccncc1	-15	11	2	nt	nt	nt	nt
CC(C)CC#Cc1ccc2c(c1)O[C@H](CN(C)C(=O)Nc1ccccc1)[C@H](C)CN([C@@H](C)CO)S2(=O)=O	-33	107*	-1	108*	?	21	81*
COc1ccc(S(=O)(=O)Nc2ccc3c(c2)CC(=O)N([C@@H](C)CO)C[C@H](C)[C@@H](CN(C)S(=O)(=O)c2cn(C)cn2)O3)cc1	35	-31	-8	nt	nt	nt	nt
COc1ccc(NC(=O)N(C)C[C@@H]2Oc3ncc(-c4cc5ccccc5o4)cc3C(=O)N([C@H](C)CO)C[C@@H]2C)cc1	-47	109*	1	106*	41	32	34*
C/C=C/c1cnc2c(c1)C(=O)N([C@@H](C)CO)C[C@@H](C)[C@H](CN(C)Cc1ccccc1F)O2	20	nt	nt	nt	nt	nt	nt
O=C(C[C@H]1CC[C@H]2[C@@H](COC[C@H](O)CN2Cc2cccc(C(F)(F)F)c2)O1)NCc1ccccc1	-13	24	nt	nt	nt	nt	nt
O=C(C[C@@H]1CC[C@@H](NC(=O)Nc2cc(F)ccc2F)[C@@H](CO)O1)Nc1ccccc1	nt	nt	-3	nt	nt	nt	nt
C[C@H](CO)N1C[C@H](C)[C@@H](CN(C)C(=O)Nc2cccc(F)c2)Oc2cc(/C=C/c3ccccc3)ccc2S1(=O)=O	-58	121*	8	99*	114*	13	35*
Cc1noc(C)c1NC(=O)N(C)C[C@H]1Oc2c(NS(=O)(=O)c3c(C)noc3C)cccc2C(=O)N([C@H](C)CO)C[C@H]1C	12	104*	5	82	24	1	-2
O=C(CN1CCOCC1)NCC[C@@H]1CC[C@@H](NS(=O)(=O)c2ccc(Cl)cc2)[C@@H](CO)O1	8	-54	2	nt	nt	nt	nt
O=C(C1CCC1)N1CC2(C1)[C@H](c1ccccc1)[C@H](CO)N2Cc1ccc(Cl)cc1	-7	nt	18	nt	nt	nt	nt
C[C@H](CO)N1C[C@H](C)[C@@H](CN(C)S(=O)(=O)c2ccc(F)cc2)Oc2ncc(C#CC3CCCCC3)cc2C1=O	-39	86	5	nt	nt	nt	nt
